Tb PFK inh-1 = T. brucei PFK enzyme inhibition; O15648; T. brucei PFK, ADP-Glo luminescence; Potency, µM (series often up to 57.5 µM), without a hit: top-dose activity, negative = inhibition, actives largely listed as inhibitors; actives 0.17% (n = 330,000); AID 485367;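 note: 0% = uninhibited 1x PFK enzyme wells and -100% = no-enzyme wells; nearly all actives have a fitted effect of over 60% in size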
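In TEA buffer at pH 8.0 with 5 mM MgCl2, enzyme (1.25 nM) converted F6P (0.5 mM) and ATP (0.1 mM) for 45 min at room temperature. ADP product was read by luciferase luminescence.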
GLS inh = blocks human kidney-isoform glutaminase activity; Potency, µM (titrated, usually from 45.5 µM), for the others: top-dose activity change, negative = inhibition, hits mostly inhibitors; actives 0.21% (n = 410,000); AID 624170; GLS enzymatic activity, qHTS titration; note: % is set by controls: 0 for no effect and ±100 for the full control effect
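Read-out is an Amplex red fluorescence increase coupled through glutamate oxidase and HRP, measured before and after 30 min room-temperature incubation. hKGA is in 45 mM KH2PO4 (pH 8.2) with 0.02% Tween-20; glutamine added as 1mM solution.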
USP2a inh = blocks human ubiquitin-specific protease USP2a; AID 463254; USP2 core, Ub-CHOP2 coupled fluorogenic reporter, 485/531; O75604; actives 0.01% (n = 330,000); Potency, µM (titrated, usually from 38.3 µM), for the others: at the top dose activity change, negative = inhibition, usual class: inhibitors;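 note: plate controls were DMSO wells for no effect and full inhibition by NEM control for full effect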
Target sequence (O75604 whole entry, looked up): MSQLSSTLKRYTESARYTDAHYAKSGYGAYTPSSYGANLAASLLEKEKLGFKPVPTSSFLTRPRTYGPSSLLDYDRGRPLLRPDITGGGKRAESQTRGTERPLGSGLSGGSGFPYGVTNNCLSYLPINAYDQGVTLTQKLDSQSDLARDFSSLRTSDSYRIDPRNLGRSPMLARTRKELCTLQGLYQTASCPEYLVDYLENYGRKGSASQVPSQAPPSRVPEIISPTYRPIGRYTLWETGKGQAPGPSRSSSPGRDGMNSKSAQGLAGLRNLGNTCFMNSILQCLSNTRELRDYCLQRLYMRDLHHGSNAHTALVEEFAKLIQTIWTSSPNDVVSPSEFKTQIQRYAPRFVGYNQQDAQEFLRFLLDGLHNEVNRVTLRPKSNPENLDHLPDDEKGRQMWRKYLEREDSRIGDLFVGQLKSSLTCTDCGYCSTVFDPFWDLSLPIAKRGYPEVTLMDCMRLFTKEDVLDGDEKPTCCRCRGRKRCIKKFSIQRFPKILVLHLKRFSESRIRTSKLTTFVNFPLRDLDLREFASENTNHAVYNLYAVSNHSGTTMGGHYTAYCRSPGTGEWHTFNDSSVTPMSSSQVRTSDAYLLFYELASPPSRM
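Deubiquitinase activity read as fluorescence (485/531 nm) after Ub-CHOP2 cleavage activates the enterokinase reporter on its substrate; USP2 core 10nM, Ub-CHOP2 and substrate 25nM each, 30min compound preincubation then 60min RT; data normalized to NEM, curves fitted.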
p53 reactivation = mutant p53 re-activation in reporter cells; H1299 p53-A138V BP100-luciferase reporter, luminescence, 24 h; Potency, µM (doses to about 92.2 µM), for the others: at the highest dose activity change, positive = activation, actives largely listed as activators; actives 0.063% (n = 320,000); AID 504706; note: % of control where 0% means no effect; nearly all actives have a fitted effect of over 45% in size
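H1299 (p53-null), stable ts p53-A138V + BP100-Luc; 1000 cells/well, Opti-MEM/10% FBS; cpd 4 pt, 1:5; 24 h, 37 deg C, 5% CO2; detection reagent 10 min RT; luminescence.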
TbPFK ATP = inhibits T. brucei PFK measured by ATP depletion; Tb PFK enzyme, ATP depletion, Kinase-Glo Plus luminescence; AID 504636; actives 47% (n = 1,100); shares compounds with Tb PFK inh-1; Potency, µM (top dose mostly 57.5 µM), for inactives: at the top dose inhibition; calls by dose curve; note: nearly all actives have a fitted effect of over 60% in size
Tb PFK inh-2 = validation of T. brucei phosphofructokinase inhibitors; actives 41% (n = 1,100); Potency, µM (top dose mostly 57.5 µM), for the others: top-dose activity change, negative = inhibition, hits mostly inhibitors; purified T. brucei PFK, ADP-Glo luminescence, 45 min; AID 504637; shares compounds with Tb PFK inh-1;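 note: plate controls were full PFK enzyme control for no effect and no enzyme control for full effect; nearly all actives have a fitted effect of over 60% in size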
* hit, by the source's call; [ ] = another dose, or the depositor's remark. A selection: hits, their analogues and other compounds. The true share with any hit is near 0.39%. Unless noted, calls come from the whole dose curve; as a rule, active = well fitted curve in the direction sought with a large enough effect; inconclusive = small, poorly fitted or top-dose-only effect, or another doubt; inactive = no such curve, though single readings can be large; an effect the other way counts as inactive or inconclusive. Potency is the fitted concentration of half-maximal effect.

What do the screens show for `COc1ccc(/C=C/c2nc3ccccc3c(=O)n2-c2ccc(C)cc2)cc1O`?
GLS inh: 4.5%

Results for COc1ccc(/C=C2\Oc3cc(OC(=O)N4CCOCC4)ccc3C2=O)c(OC)c1 ?
Tb PFK inh-1: 0.2%; GLS inh: 0.0%; USP2a inh: inconclusive; p53 reactivation: -1.0%

Results for COC(=O)[C@@H]1N=C(c2ccc(OC)cc2)O[C@]12C(=O)N(C)c1cccc(Cl)c12 ?
GLS inh: -6.6%

Results for CCn1c(C)nc2cc(C(=O)N/N=C/c3ccc(O)c(O)c3O)ccc21 ?
Tb PFK inh-1: inconclusive; GLS inh: inconclusive; USP2a inh: 4.8%; p53 reactivation: -8.5%; TbPFK ATP: inconclusive; Tb PFK inh-2: inconclusive

What do the screens show for `Cc1ccc2c(c1)sc(C)[n+]2CCCS(=O)(=O)[O-]`?
Tb PFK inh-1: inconclusive; GLS inh: 4.2%; USP2a inh: 0.2%; p53 reactivation: -0.5%; TbPFK ATP: -15.6%; Tb PFK inh-2: 1.1%

Results for COc1ccc(-n2c(/C=C\c3ccccc3F)nc3ccccc3c2=O)c(OC)c1 ?
GLS inh: -0.7%

What do the screens show for `Cc1cc(/C=C2\C(=O)NC(=O)N(c3ccc(F)cc3)C2=O)c(C)n1-c1cccc(C(=O)O)c1`?
Tb PFK inh-1: 28.1%; GLS inh: inconclusive; USP2a inh: 1.5%; p53 reactivation: 6.2%

What do the screens show for `C/C=C/C=C/C(=O)N1CC2(CC(c3cccc(NC(=O)CCCCC)c3)=NO2)C[C@H]1C(N)=O` (stereo not given in full)?
Tb PFK inh-1: inconclusive; GLS inh: inconclusive; USP2a inh: 8.5%; p53 reactivation: -1.7%; TbPFK ATP: inconclusive; Tb PFK inh-2: inconclusive

What do the screens show for `COc1ccc(C(=O)COC(=O)/C=C/c2ccccc2)c(OC)c1`?
Tb PFK inh-1: inconclusive; GLS inh: 4.7%; USP2a inh: 1.9%; p53 reactivation: inconclusive; TbPFK ATP: inconclusive; Tb PFK inh-2: -14.3%

Results for Cc1cc[n+](-c2[nH]c(=O)sc2/C=N/N=C(\[O-])c2ccncc2)cc1 ?
Tb PFK inh-1: 19µM*; GLS inh: 6.0%; USP2a inh: 3.4%; p53 reactivation: 6.4%; TbPFK ATP: inconclusive; Tb PFK inh-2: -20.7%

Results for O=C(N/N=C/c1c(O)n(Cc2ccc(F)cc2)c(=S)[nH]c1=O)c1ccncc1 ?
Tb PFK inh-1: -5.2%; GLS inh: 0.2%; USP2a inh: -3.5%; p53 reactivation: -2.9%

What do the screens show for `Cc1cc2c(N)cccc2nn1`?
Tb PFK inh-1: 7.57µM*; GLS inh: 7.2%; USP2a inh: -0.2%; p53 reactivation: -6.0%; TbPFK ATP: 6.1%; Tb PFK inh-2: -1.8%

Results for CCON=C(CC)C1=C(O)CC(c2c(C)cc(C)cc2C)CC1=O (stereo not given) ?
GLS inh: 0.9%[99.4 µM]

What do the screens show for `Clc1ccc2c(c1)C(c1ccccc1)=NCc1nncn1-2`?
GLS inh: 17.1%

What do the screens show for `Cc1cc2c(C(C)C)c(O)c(O)c(C=O)c2c(O)c1-c1c(C)cc2c(C(C)C)c(O)c(O)c(C=O)c2c1O`?
Tb PFK inh-1: inconclusive; GLS inh: inconclusive; USP2a inh: 5.62µM*; p53 reactivation: -11.7%

How did COc1cc(C=NNC(=O)c2ccc(NS(=O)(=O)c3cccs3)cc2)cc(Br)c1O do in these assays?
Tb PFK inh-1: inconclusive; GLS inh: 11.0%; USP2a inh: 1.4%; p53 reactivation: 7.1%; TbPFK ATP: -25.3%; Tb PFK inh-2: inconclusive

What do the screens show for `c1ccc2oc(-c3ccc4c(c3)CNCc3cnnn3-4)cc2c1`?
GLS inh: 1.3%

What do the screens show for `O=C(NCc1ccc(F)cc1)C(=O)NCC1CCCN1S(=O)(=O)c1ccccc1` (stereo not given)?
Tb PFK inh-1: inconclusive; GLS inh: 3.0%; USP2a inh: -1.4%; p53 reactivation: -3.8%; TbPFK ATP: 23.9µM*; Tb PFK inh-2: inconclusive

How did CCCCNC(C)(C)[P+](=O)O do in these assays?
GLS inh: -7.7%

Screening data: PubChem BioAssay, National Center for Advancing Translational Sciences (NCATS)
